Measurements from PubChem BioAssay AID1159580 (chemical genetic matrix, 2015).
Screen size: about 5,500 compounds; about 2,000 (36%) were called active. Inconclusive results (about 18%) are left out. Cut-off read from the data, not from the text of the source: active = normalized growth mostly below about 0.91 (no sharp cut-off); inconclusive = no clear call, values can overlap the other calls; inactive = mostly above about 0.92. This is one part of the list.

Assay: chemical genetic growth profiling, strain panel (AID 1159580);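 note: tested at 20 µM; growth read once vehicle control cultures reached saturation at 30 °C; 1 = growth at the plate median or of vehicle wells; lower values mean less growth of the strain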
Details: S. cerevisiae deletion strains, growth OD
[1] = locus YHR030C, strain SLT2, stronger effect = lower value
[2] = locus YHR079C, strain IRE1, stronger effect = lower value
[3] = locus YJL095W, strain BCK1, stronger effect = lower value
[4] = locus YJR066W, strain TOR1, stronger effect = lower value
[5] = locus YLR113W, strain HOG1, stronger effect = lower value
[6] = locus YNL183C, strain NPR1, stronger effect = lower value
[7] = locus YOR231W, strain MKK1, stronger effect = lower value
[8] = locus YPL256C, strain CLN2, stronger effect = lower value

Measured: normalized growth

Nc1cc(=O)[nH]c(N)n1
inactive: locus YAL040C, strain CLN3, stronger effect = lower value 1.01 | locus YCL061C, strain MRC1 (second series), stronger effect = lower value 0.991 | locus YDR150W, strain NUM1, stronger effect = lower value 0.978 | locus YDR363W, strain ESC2, stronger effect = lower value 0.953 | locus YER002W, strain NOP16, stronger effect = lower value 1.01 | locus YMR307W, strain GAS1, stronger effect = lower value 0.981 | locus YNL128W, strain TEP1, stronger effect = lower value 0.984 | locus YNL175C, strain NOP13, stronger effect = lower value 1.01 | locus YNL197C, strain WHI3, stronger effect = lower value 0.987 | locus YNL224C, strain SQS1, stronger effect = lower value 1.01 | locus YNL322C, strain KRE1, stronger effect = lower value 1 | locus YOR083W, strain WHI5 (second series), stronger effect = lower value 1.02 | locus YPL241C, strain CIN2, stronger effect = lower value 1.01

CC(C)(C)c1ccc(C(=N)SC(C(=O)C(F)(F)F)c2ccccc2)cc1 (centres undefined)
inactive: locus YAR019C, strain CDC15, stronger effect = lower value 0.987 | locus YBL105C, strain PKC1, stronger effect = lower value 0.994 | locus YBR135W, strain CKS1, stronger effect = lower value 0.994 | locus YBR136W, strain MEC1, stronger effect = lower value 0.985 | locus YBR160W, strain CDC28, stronger effect = lower value 0.994 | locus YDL017W, strain CDC7, stronger effect = lower value 0.998 | locus YDL028C, strain MPS1, stronger effect = lower value 0.989 | locus YDL101C, strain DUN1, stronger effect = lower value 0.992 | locus YDL108W, strain KIN28, stronger effect = lower value 0.987 | locus YDL132W, strain cdc53, stronger effect = lower value 0.989 | locus YDL214C, strain PRR2, stronger effect = lower value 0.916 | locus YDR052C, strain DBF4, stronger effect = lower value 0.993 | locus YDR054C, strain cdc34, stronger effect = lower value 0.986 | locus YDR226W, strain ADK1, stronger effect = lower value 0.993 | locus YDR477W, strain SNF1, stronger effect = lower value 0.865 | locus YER123W, strain YCK3, stronger effect = lower value 0.877 | locus YER133W, strain GLC7, stronger effect = lower value 0.942 | locus YFL009W, strain cdc4, stronger effect = lower value 0.991 | locus YFL029C, strain CAK1, stronger effect = lower value 0.982 | locus YFR003C, strain YPI1, stronger effect = lower value 0.986 | locus YFR019W, strain FAB1, stronger effect = lower value 0.884 | locus YFR028C, strain CDC14, stronger effect = lower value 0.985 | locus YGR040W, strain KSS1, stronger effect = lower value 0.894 | locus YGR052W, strain FMP48, stronger effect = lower value 0.96 | locus YGR092W, strain DBF2, stronger effect = lower value 0.887 | [2] 0.804 | locus YHR082C, strain KSP1, stronger effect = lower value 0.766 | locus YHR205W, strain SCH9, stronger effect = lower value 0.778 | locus YIL147C, strain SLN1, stronger effect = lower value 0.992 | [3] 0.868 | locus YJL128C, strain PBS2, stronger effect = lower value 1.02 | locus YJL157C, strain FAR1, stronger effect = lower value 0.966 | locus YJR016C, strain ILV3, stronger effect = lower value 0.995 | locus YJR066W, strain TOR1 (second series), stronger effect = lower value 0.931 | [4] 0.859 | locus YKL048C, strain ELM1, stronger effect = lower value 0.96 | locus YKL067W, strain YNK1, stronger effect = lower value 0.951 | locus YKL101W, strain HSL1, stronger effect = lower value 0.875 | locus YKL193C, strain SDS22, stronger effect = lower value 0.986 | locus YKL203C, strain TOR2, stronger effect = lower value 0.98 | [5] 0.901 | locus YLR133W, strain CKI1, stronger effect = lower value 0.887 | locus YLR403W, strain SFP1, stronger effect = lower value 0.89 | locus YML070W, strain DAK1, stronger effect = lower value 0.9 | locus YMR001C, strain CDC5, stronger effect = lower value 0.983 | locus YMR205C, strain PFK2 (second series), stronger effect = lower value 0.941 | locus YMR277W, strain FCP1, stronger effect = lower value 0.993 | locus YNL006W, strain LST8, stronger effect = lower value 0.997 | locus YNL020C, strain ARK1, stronger effect = lower value 0.884 | locus YNL161W, strain CBK1, stronger effect = lower value 0.993 | [6] 0.863 | locus YNL207W, strain RIO2, stronger effect = lower value 0.99 | locus YNL222W, strain SSU72, stronger effect = lower value 0.989 | locus YNL307C, strain MCK1 (second series), stronger effect = lower value 0.794 | locus YOL078W, strain AVO1, stronger effect = lower value 0.994 | locus YOL136C, strain PFK27, stronger effect = lower value 0.901 | locus YOR061W, strain CKA2, stronger effect = lower value 0.885 | locus YOR119C, strain RIO1, stronger effect = lower value 0.979 | [7] 0.938 | locus YOR329C, strain SCD5, stronger effect = lower value 0.988 | locus YPL031C, strain PHO85, stronger effect = lower value 0.872 | locus YPL153C, strain RAD53, stronger effect = lower value 0.909 | locus YPL204W, strain HRR25, stronger effect = lower value 0.905 | locus YPL209C, strain IPL1, stronger effect = lower value 0.99 | locus YPR025C, strain CCL1, stronger effect = lower value 0.995 | locus YPR106W, strain ISR1, stronger effect = lower value 0.988 | locus YPR111W, strain DBF20, stronger effect = lower value 0.977 | strain NNK1, stronger effect = lower value 0.982 | strain TSCII, stronger effect = lower value 0.985
active: [1] 0.471 | [8] 0.846

O=S(=O)(O)c1cc(N=C=S)ccc1/C=C/c1ccc(N=C=S)cc1S(=O)(=O)O
inactive: locus YAL021C, strain ccr4, stronger effect = lower value 1.03 | locus YAL026C, strain drs2, stronger effect = lower value 1.01 | locus YAL030W, strain snc1, stronger effect = lower value 1.02 | locus YBL061C, strain skt5, stronger effect = lower value 1.03 | locus YBR009C, strain hhf1, stronger effect = lower value 1.05 | locus YBR023C, strain chs3, stronger effect = lower value 1.02 | locus YBR171W, strain sec66, stronger effect = lower value 1.04 | locus YBR231C, strain swc5, stronger effect = lower value 1.03 | locus YBR279W, strain paf1, stronger effect = lower value 1.01 | locus YCL011C, strain gbp2, stronger effect = lower value 1.02 | locus YCL016C, strain dcc1, stronger effect = lower value 1.03 | locus YCL061C, strain MRC1, stronger effect = lower value 1.02 | locus YCL069W, strain vba3, stronger effect = lower value 1.02 | locus YCR088W, strain abp1, stronger effect = lower value 1.02 | locus YDL005C, strain med2, stronger effect = lower value 1.03 | locus YDL040C, strain nat1, stronger effect = lower value 1.02 | locus YDR001C, strain nth1, stronger effect = lower value 1.02 | locus YDR069C, strain doa4, stronger effect = lower value 1.05 | locus YDR137W, strain rgp1, stronger effect = lower value 1.01 | locus YDR159W, strain sac3, stronger effect = lower value 1.06 | locus YDR195W, strain ref2 1.03 | locus YDR297W, strain sur2, stronger effect = lower value 1.03 | locus YDR334W, strain swr1, stronger effect = lower value 1.02 | locus YDR335W, strain msn5, stronger effect = lower value 1.03 | locus YDR392W, strain spt3, stronger effect = lower value 0.919 | locus YEL003W, strain gim4, stronger effect = lower value 1.02 | locus YEL037C, strain rad23, stronger effect = lower value 1.02 | locus YEL061C, strain CIN8 (second series), stronger effect = lower value 1.02 | locus YER015W, strain faa2, stronger effect = lower value 1.03 | locus YER016W, strain bim1, stronger effect = lower value 1.03 | locus YER111C, strain swi4, stronger effect = lower value 1.03 | locus YER155C, strain BEM2 (second series), stronger effect = lower value 1.04 | locus YFR010W, strain ubp6, stronger effect = lower value 1.03 | locus YGL167C, strain pmr1, stronger effect = lower value 1.03 | locus YGL173C, strain kem1, stronger effect = lower value 1.04 | locus YGL227W, strain vid30, stronger effect = lower value 1.03 | locus YGL240W, strain doc1, stronger effect = lower value 1.03 | locus YGL253W, strain hxk2, stronger effect = lower value 1.03 | locus YHR013C, strain ard1, stronger effect = lower value 1.04 | locus YHR027C, strain rpn1, stronger effect = lower value 1.02 | [1] 0.996 | [2] 1.04 | locus YHR142W, strain chs7, stronger effect = lower value 1.04 | locus YJL092W, strain hpr5, stronger effect = lower value 1.01 | locus YJL095W, strain BCK1 (second series), stronger effect = lower value 1.02 | [3] 0.99 | locus YJL115W, strain asf1, stronger effect = lower value 1.02 | locus YJL129C, strain trk1, stronger effect = lower value 1.06 | locus YJL154C, strain vps35, stronger effect = lower value 1.02 | locus YJL164C, strain tpk1, stronger effect = lower value 0.994 | locus YJL166W, strain qcr8, stronger effect = lower value 1.02 | locus YJL187C, strain SWE1, stronger effect = lower value 1.02 | [4] 0.924 | locus YKL160W, strain elf1, stronger effect = lower value 1.02 | locus YKR026C, strain gcn3, stronger effect = lower value 1.02 | locus YKR091W, strain srl3, stronger effect = lower value 1.03 | locus YLL001W, strain dnm1, stronger effect = lower value 1.01 | locus YLL026W, stronger effect = lower value 1.01 | locus YLL041C, strain sdh2, stronger effect = lower value 1.02 | locus YLR027C, strain aat2, stronger effect = lower value 1.02 | [5] 1.11 | locus YLR221C, strain rsa3, stronger effect = lower value 1.02 | locus YLR258W, strain gsy2, stronger effect = lower value 1.03 | locus YLR262C, strain YPT6 (second series), stronger effect = lower value 1.04 | locus YLR320W, strain mms22, stronger effect = lower value 1.05 | locus YLR342W, strain FKS1, stronger effect = lower value 1.04 | locus YLR357W, strain rsc2, stronger effect = lower value 0.993 | locus YLR370C, strain arc18, stronger effect = lower value 1.03 | locus YLR384C, strain iki3, stronger effect = lower value 1.03 | locus YML120C, strain ndi1, stronger effect = lower value 1.01 | locus YMR058W, strain fet3, stronger effect = lower value 1.01 | locus YMR125W, strain sto1, stronger effect = lower value 1.03 | locus YMR129W, stronger effect = lower value 1.02 | locus YMR205C, strain PFK2, stronger effect = lower value 1.06 | locus YMR231W, strain pep5, stronger effect = lower value 1.02 | locus YNL071W, strain lat1, stronger effect = lower value 1.02 | [6] 0.961 | locus YNL209W, strain ssb2, stronger effect = lower value 1.03 | locus YNL248C, strain rpa49, stronger effect = lower value 1 | locus YNL322C, strain KRE1 (second series), stronger effect = lower value 1.03 | locus YNR049C, strain mso1, stronger effect = lower value 1.03 | locus YOR001W, strain rrp6, stronger effect = lower value 0.999 | locus YOR070C, strain gyp1, stronger effect = lower value 1.01 | locus YOR080W, strain dia2, stronger effect = lower value 1.04 | locus YOR083W, strain WHI5, stronger effect = lower value 1.01 | locus YOR106W, strain vam3, stronger effect = lower value 1.04 | [7] 1.03 | locus YOR265W, strain rbl2, stronger effect = lower value 1.02 | locus YOR270C, strain vph1, stronger effect = lower value 1.04 | locus YOR290C, strain snf2, stronger effect = lower value 0.954 | locus YPL051W, strain arl3, stronger effect = lower value 0.994 | locus YPL078C, strain atp4, stronger effect = lower value 1.02 | locus YPL106C, strain sse1, stronger effect = lower value 1.05 | locus YPL240C, strain hsp82, stronger effect = lower value 1.03 | [8] 1.11
